Laboratory results from paper PMC12820563, “FoxP3 forms a head-to-head dimer in vivo and stabilizes its multimerization on adjacent microsatellites”.
Whole data set: some 16,000 sequences, median “rpm ratio (pull-down/input)” near 0.94, cut for the highest 2% near 1.7. For the sample, the highest values were picked, then their nearest neighbours and some sequences at random.

biological target: T1, MBP-FoxP1dN (Mus musculus, UniProt P58462 326-579); test: PD-seq (MBP pull-down with sequencing); 20 mM Tris-HCl pH 7.5, 100 mM NaCl, 1.5 mM MgCl2, 0.4 uM protein, 0.1 uM dsDNA library, 30 min, room temperature, amylose pull-down; high values mean tight binding; details: protein: recombinant; tags: His6-MBP; chain copies: 2; dsDNA, one strand shown
T1 sequence: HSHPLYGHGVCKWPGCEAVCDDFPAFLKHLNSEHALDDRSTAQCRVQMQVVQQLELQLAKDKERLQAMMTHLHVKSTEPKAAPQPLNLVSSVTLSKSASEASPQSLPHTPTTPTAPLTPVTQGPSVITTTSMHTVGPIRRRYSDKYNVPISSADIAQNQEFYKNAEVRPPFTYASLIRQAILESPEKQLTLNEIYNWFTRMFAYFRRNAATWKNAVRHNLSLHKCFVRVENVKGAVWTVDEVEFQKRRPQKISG
Outline: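 In Tris pH 7.5 buffer with NaCl and MgCl2, 0.4 µM His6-MBP-tagged mouse FoxP3 or FoxP1 fragment lacking the N-terminus, from E. coli, met 0.1 µM Klenow-filled double-stranded degenerate DNA library for 30 min at room temperature. Three washes on amylose resin followed capture of the complexes, then proteinase K release of DNA, PCR barcoding and Illumina sequencing. Binding is taken as pooled-replicate reads-per-million enrichment of pull-down relative to input.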

Sequence | binding signal
GATGATTGTTCTCCCAGCTGATGAATTAGTTAGTTCGAGTAAACAAATTTTCCTAATCTTTCTGTTCAAGCGCCATCTAC | 0.968 RPM ratio (pull-down/input)
GATGATTGTTCTCCCAGCTGATGAATTACACAGTTCGAGTAAACAAATTTTCCTAATCTTTCTGTTCAAGCGCCATCTAC | 1.18 RPM ratio (pull-down/input)
GATGATTGTTCTCCCAGCTGATGAATTATTGCTTTCGAGTAAACAAATTTTCCTAATCTTTCTGTTCAAGCGCCATCTAC | 1.74 RPM ratio (pull-down/input)
GATGATTGTTCTCCCAGCTGATGAATTTGCTGTTTCGAGTAAACAAATTTTCCTAATCTTTCTGTTCAAGCGCCATCTAC | 1.33 RPM ratio (pull-down/input)
GATGATTGTTCTCCCAGCTGATGAATTGCTCGACTCGAGTAAACAAATTTTCCTAATCTTTCTGTTCAAGCGCCATCTAC | 0.946 RPM ratio (pull-down/input)
GATGATTGTTCTCCCAGCTGATGAATTTACCCTCTCGAGTAAACAAATTTTCCTAATCTTTCTGTTCAAGCGCCATCTAC | 1.06 RPM ratio (pull-down/input)
GATGATTGTTCTCCCAGCTGATGAATTTTACGTTTCGAGTAAACAAATTTTCCTAATCTTTCTGTTCAAGCGCCATCTAC | 0.852 RPM ratio (pull-down/input)
GATGATTGTTCTCCCAGCTGATGAATTGCAAATATCGAGTAAACAAATTTTCCTAATCTTTCTGTTCAAGCGCCATCTAC | 1.85 RPM ratio (pull-down/input)
GATGATTGTTCTCCCAGCTGATGAATTCTACCCCTCGAGTAAACAAATTTTCCTAATCTTTCTGTTCAAGCGCCATCTAC | 0.797 RPM ratio (pull-down/input)
GATGATTGTTCTCCCAGCTGATGAATTCTATTTATCGAGTAAACAAATTTTCCTAATCTTTCTGTTCAAGCGCCATCTAC | 2.58 RPM ratio (pull-down/input)
GATGATTGTTCTCCCAGCTGATGAATTTTGTACTTCGAGTAAACAAATTTTCCTAATCTTTCTGTTCAAGCGCCATCTAC | 0.97 RPM ratio (pull-down/input)
GATGATTGTTCTCCCAGCTGATGAATTCCCTACCTCGAGTAAACAAATTTTCCTAATCTTTCTGTTCAAGCGCCATCTAC | 0.836 RPM ratio (pull-down/input)
GATGATTGTTCTCCCAGCTGATGAATTGTTTTTCTCGAGTAAACAAATTTTCCTAATCTTTCTGTTCAAGCGCCATCTAC | 2.22 RPM ratio (pull-down/input)
GATGATTGTTCTCCCAGCTGATGAATTGCATTGTTCGAGTAAACAAATTTTCCTAATCTTTCTGTTCAAGCGCCATCTAC | 1.43 RPM ratio (pull-down/input)
GATGATTGTTCTCCCAGCTGATGAATTTTTTGTGTCGAGTAAACAAATTTTCCTAATCTTTCTGTTCAAGCGCCATCTAC | 1.12 RPM ratio (pull-down/input)
GATGATTGTTCTCCCAGCTGATGAATTTGAGTGATCGAGTAAACAAATTTTCCTAATCTTTCTGTTCAAGCGCCATCTAC | 0.906 RPM ratio (pull-down/input)
GATGATTGTTCTCCCAGCTGATGAATTGATTATTTCGAGTAAACAAATTTTCCTAATCTTTCTGTTCAAGCGCCATCTAC | 1.39 RPM ratio (pull-down/input)
GATGATTGTTCTCCCAGCTGATGAATTGTTTGGTTCGAGTAAACAAATTTTCCTAATCTTTCTGTTCAAGCGCCATCTAC | 1.81 RPM ratio (pull-down/input)
GATGATTGTTCTCCCAGCTGATGAATTAGTTGCATCGAGTAAACAAATTTTCCTAATCTTTCTGTTCAAGCGCCATCTAC | 1.65 RPM ratio (pull-down/input)
GATGATTGTTCTCCCAGCTGATGAATTGAAAACATCGAGTAAACAAATTTTCCTAATCTTTCTGTTCAAGCGCCATCTAC | 1.8 RPM ratio (pull-down/input)

Sequence | binding signal
GATGATTGTTCTCCCAGCTGATGAATTATAAACATCGAGTAAACAAATTTTCCTAATCTTTCTGTTCAAGCGCCATCTAC | 2.42 RPM ratio (pull-down/input)
GATGATTGTTCTCCCAGCTGATGAATTGTGTTGTTCGAGTAAACAAATTTTCCTAATCTTTCTGTTCAAGCGCCATCTAC | 2.69 RPM ratio (pull-down/input)
GATGATTGTTCTCCCAGCTGATGAATTCTGCCCGTCGAGTAAACAAATTTTCCTAATCTTTCTGTTCAAGCGCCATCTAC | 0.815 RPM ratio (pull-down/input)
GATGATTGTTCTCCCAGCTGATGAATTTTATACGTCGAGTAAACAAATTTTCCTAATCTTTCTGTTCAAGCGCCATCTAC | 0.957 RPM ratio (pull-down/input)
GATGATTGTTCTCCCAGCTGATGAATTAAGATGATCGAGTAAACAAATTTTCCTAATCTTTCTGTTCAAGCGCCATCTAC | 0.992 RPM ratio (pull-down/input)
GATGATTGTTCTCCCAGCTGATGAATTGAACTTTTCGAGTAAACAAATTTTCCTAATCTTTCTGTTCAAGCGCCATCTAC | 0.887 RPM ratio (pull-down/input)
GATGATTGTTCTCCCAGCTGATGAATTGTGTATCTCGAGTAAACAAATTTTCCTAATCTTTCTGTTCAAGCGCCATCTAC | 1.67 RPM ratio (pull-down/input)
GATGATTGTTCTCCCAGCTGATGAATTAAAGCAATCGAGTAAACAAATTTTCCTAATCTTTCTGTTCAAGCGCCATCTAC | 1.32 RPM ratio (pull-down/input)
GATGATTGTTCTCCCAGCTGATGAATTACTTTGCTCGAGTAAACAAATTTTCCTAATCTTTCTGTTCAAGCGCCATCTAC | 1.02 RPM ratio (pull-down/input)
GATGATTGTTCTCCCAGCTGATGAATTCAATTGATCGAGTAAACAAATTTTCCTAATCTTTCTGTTCAAGCGCCATCTAC | 1.02 RPM ratio (pull-down/input)
GATGATTGTTCTCCCAGCTGATGAATTGGTTTGTTCGAGTAAACAAATTTTCCTAATCTTTCTGTTCAAGCGCCATCTAC | 1.13 RPM ratio (pull-down/input)
GATGATTGTTCTCCCAGCTGATGAATTCGCGGACTCGAGTAAACAAATTTTCCTAATCTTTCTGTTCAAGCGCCATCTAC | 0.757 RPM ratio (pull-down/input)
GATGATTGTTCTCCCAGCTGATGAATTGTTTAGGTCGAGTAAACAAATTTTCCTAATCTTTCTGTTCAAGCGCCATCTAC | 1.93 RPM ratio (pull-down/input)
GATGATTGTTCTCCCAGCTGATGAATTCAATGCGTCGAGTAAACAAATTTTCCTAATCTTTCTGTTCAAGCGCCATCTAC | 1.05 RPM ratio (pull-down/input)
GATGATTGTTCTCCCAGCTGATGAATTATTTGACTCGAGTAAACAAATTTTCCTAATCTTTCTGTTCAAGCGCCATCTAC | 1.07 RPM ratio (pull-down/input)
GATGATTGTTCTCCCAGCTGATGAATTAATTCAATCGAGTAAACAAATTTTCCTAATCTTTCTGTTCAAGCGCCATCTAC | 0.961 RPM ratio (pull-down/input)
GATGATTGTTCTCCCAGCTGATGAATTTGATCACTCGAGTAAACAAATTTTCCTAATCTTTCTGTTCAAGCGCCATCTAC | 1.02 RPM ratio (pull-down/input)
GATGATTGTTCTCCCAGCTGATGAATTAACACGCTCGAGTAAACAAATTTTCCTAATCTTTCTGTTCAAGCGCCATCTAC | 1.02 RPM ratio (pull-down/input)
GATGATTGTTCTCCCAGCTGATGAATTTTGGCGATCGAGTAAACAAATTTTCCTAATCTTTCTGTTCAAGCGCCATCTAC | 0.955 RPM ratio (pull-down/input)
GATGATTGTTCTCCCAGCTGATGAATTTATGTCGTCGAGTAAACAAATTTTCCTAATCTTTCTGTTCAAGCGCCATCTAC | 1.14 RPM ratio (pull-down/input)
